Results published in the supplement of paper PMC10849652.
Targets with a hit are over-represented here; the source holds about 8,800 in all. About 0.5% of all pairs of compound and target were hits.

Key:
Test in all cases: log2 fold change, soluble protein after heating vs DMSO (PISA); higher = thermal stabilisation; K562 lysate, 10 uM; active = over 0.2 and 3.5 SD of the protein, either way, in both replicates (recomputed)
[1] = compound: CS(=O)(=O)CCNCc1ccc(-c2ccc3ncnc(Nc4ccc(OCc5cccc(F)c5)c(Cl)c4)c3c2)o1 [lapatinib]
In short: (§1)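 K562 pellets were dounce-homogenised in PBS pH 7.4 with 1 mM MgCl2, and the crude extract at 1 mg/mL protein was treated with 10 μM compound for 30 min. Aliquots were heated for 3 min across 48°C-58°C, pooled, and brought to 0.5% NP-40 at 4°C; soluble protein was the supernatant after 21,000xg for 90 min. Soluble protein was quantified by TMTpro 16plex LC-MS/MS with channel sums equalised, and reported as log2 fold change in thermal stability against DMSO controls, with values from duplicates.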

[2] = compound: CS(=O)(=O)N1CCN(Cc2cc3nc(-c4cccc5[nH]ncc45)nc(N4CCOCC4)c3s2)CC1 [pictilisib]
In short: as §1

[3] = compound: C[C@@H](Oc1cc(-c2cnn(C3CCNCC3)c2)cnc1N)c1c(Cl)ccc(F)c1Cl [crizotinib]
In short: as §1

[4] = compound: C[C@H](C1=CC=C(C=C1)C(=O)NC2=C3C=CNC3=NC=C2)N
In short: as §1

[5] = compound: C[C@H](Nc1ncnc2nc[nH]c12)c1cc2cccc(Cl)c2c(=O)n1-c1ccccc1 [duvelisib]
In short: as §1

[6] = compound: Cc1cc(Nc2cc(CN3CCOCC3)c3nc(C)c(Cc4ccc(Cl)cc4F)n3n2)n[nH]1 [gandotinib]
In short: as §1

[7] = compound: Cc1cc(Nc2cc(N3CCN(C)CC3)nc(Sc3ccc(NC(=O)C4CC4)cc3)n2)n[nH]1 [tozasertib]
In short: as §1

[8] = compound: Cc1ccc(-n2nc(C(C)(C)C)cc2NC(=O)Nc2ccc(OCCN3CCOCC3)c3ccccc23)cc1 [doramapimod]
In short: as §1

[9] = compound: Cc1ccc(NC(=O)c2ccc(CN3CC[C@H](N(C)C)C3)c(C(F)(F)F)c2)cc1Nc1nccc(-c2cncnc2)n1 [bafetinib]
In short: as §1

[10] = compound: Cc1cccc(CC(=O)N2CCc3c2ccc(-c2cn(C)c4ncnc(N)c24)c3F)n1
In short: as §1

Measured: log2 fold change

PRKAR2A (UniProt P13861)
active: [6] -0.232
inactive: [1] 0.036 | [2] -0.094 | [3] 0.013 | [4] 0.006 | [5] -0.025 | [7] 0.015 | [8] 0.036 | [9] -0.026 | [10] 0.031

PIGO (UniProt Q8TEQ8)
Sequence of UniProt Q8TEQ8 (Q8TEQ8 whole entry, looked up): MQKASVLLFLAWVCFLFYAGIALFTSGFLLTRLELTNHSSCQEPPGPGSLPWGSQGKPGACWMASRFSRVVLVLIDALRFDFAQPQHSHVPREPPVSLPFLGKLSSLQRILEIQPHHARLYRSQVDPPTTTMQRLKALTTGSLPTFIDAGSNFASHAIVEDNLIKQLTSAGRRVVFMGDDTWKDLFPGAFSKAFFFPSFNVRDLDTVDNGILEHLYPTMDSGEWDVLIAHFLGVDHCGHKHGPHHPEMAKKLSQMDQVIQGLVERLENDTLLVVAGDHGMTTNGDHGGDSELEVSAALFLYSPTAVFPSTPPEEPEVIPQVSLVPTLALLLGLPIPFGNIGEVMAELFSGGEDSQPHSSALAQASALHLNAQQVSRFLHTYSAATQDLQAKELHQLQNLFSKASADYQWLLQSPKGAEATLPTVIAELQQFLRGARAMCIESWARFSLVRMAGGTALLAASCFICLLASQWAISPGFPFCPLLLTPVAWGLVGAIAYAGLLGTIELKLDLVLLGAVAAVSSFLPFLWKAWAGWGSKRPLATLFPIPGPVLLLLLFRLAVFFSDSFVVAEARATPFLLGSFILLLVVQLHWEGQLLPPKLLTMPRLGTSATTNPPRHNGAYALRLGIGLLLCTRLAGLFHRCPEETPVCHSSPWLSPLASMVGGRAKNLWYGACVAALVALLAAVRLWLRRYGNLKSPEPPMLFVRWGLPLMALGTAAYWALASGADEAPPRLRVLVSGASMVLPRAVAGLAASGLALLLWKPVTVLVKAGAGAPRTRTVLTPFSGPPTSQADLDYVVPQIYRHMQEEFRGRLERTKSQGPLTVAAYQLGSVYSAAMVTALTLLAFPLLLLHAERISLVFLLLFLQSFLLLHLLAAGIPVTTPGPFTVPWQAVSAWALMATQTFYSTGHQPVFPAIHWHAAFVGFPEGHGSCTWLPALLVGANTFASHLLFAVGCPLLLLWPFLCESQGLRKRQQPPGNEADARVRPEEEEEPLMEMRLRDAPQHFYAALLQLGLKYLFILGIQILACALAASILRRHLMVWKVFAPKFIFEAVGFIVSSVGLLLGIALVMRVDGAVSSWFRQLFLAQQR
inactive: [1] 0.047 | [2] 0.133 | [3] -0.02 | [4] 0.019 | [5] 0.076 | [6] -0.193 | [7] 0.117 | [8] -0.186 | [9] -0.026 | [10] 0.037

PPIL2 (UniProt Q13356)
inactive: [1] -0.034 | [2] -0.014 | [3] -0.037 | [4] -0.011 | [5] -0.047 | [6] -0.019 | [7] 0.047 | [8] 0.043 | [9] -0.022 | [10] 0.054

PHACTR4 isoform 2 (UniProt Q8IZ21)
active: [4] 0.764
inactive: [1] -0.015 | [2] -0.014 | [3] -0.005 | [5] 0 | [6] -0.121 | [7] -0.03 | [8] -0.003 | [9] 0.022 | [10] -0.196

PIKFYVE (UniProt Q9Y2I7)
Sequence of UniProt Q9Y2I7 (Q9Y2I7 whole entry, looked up): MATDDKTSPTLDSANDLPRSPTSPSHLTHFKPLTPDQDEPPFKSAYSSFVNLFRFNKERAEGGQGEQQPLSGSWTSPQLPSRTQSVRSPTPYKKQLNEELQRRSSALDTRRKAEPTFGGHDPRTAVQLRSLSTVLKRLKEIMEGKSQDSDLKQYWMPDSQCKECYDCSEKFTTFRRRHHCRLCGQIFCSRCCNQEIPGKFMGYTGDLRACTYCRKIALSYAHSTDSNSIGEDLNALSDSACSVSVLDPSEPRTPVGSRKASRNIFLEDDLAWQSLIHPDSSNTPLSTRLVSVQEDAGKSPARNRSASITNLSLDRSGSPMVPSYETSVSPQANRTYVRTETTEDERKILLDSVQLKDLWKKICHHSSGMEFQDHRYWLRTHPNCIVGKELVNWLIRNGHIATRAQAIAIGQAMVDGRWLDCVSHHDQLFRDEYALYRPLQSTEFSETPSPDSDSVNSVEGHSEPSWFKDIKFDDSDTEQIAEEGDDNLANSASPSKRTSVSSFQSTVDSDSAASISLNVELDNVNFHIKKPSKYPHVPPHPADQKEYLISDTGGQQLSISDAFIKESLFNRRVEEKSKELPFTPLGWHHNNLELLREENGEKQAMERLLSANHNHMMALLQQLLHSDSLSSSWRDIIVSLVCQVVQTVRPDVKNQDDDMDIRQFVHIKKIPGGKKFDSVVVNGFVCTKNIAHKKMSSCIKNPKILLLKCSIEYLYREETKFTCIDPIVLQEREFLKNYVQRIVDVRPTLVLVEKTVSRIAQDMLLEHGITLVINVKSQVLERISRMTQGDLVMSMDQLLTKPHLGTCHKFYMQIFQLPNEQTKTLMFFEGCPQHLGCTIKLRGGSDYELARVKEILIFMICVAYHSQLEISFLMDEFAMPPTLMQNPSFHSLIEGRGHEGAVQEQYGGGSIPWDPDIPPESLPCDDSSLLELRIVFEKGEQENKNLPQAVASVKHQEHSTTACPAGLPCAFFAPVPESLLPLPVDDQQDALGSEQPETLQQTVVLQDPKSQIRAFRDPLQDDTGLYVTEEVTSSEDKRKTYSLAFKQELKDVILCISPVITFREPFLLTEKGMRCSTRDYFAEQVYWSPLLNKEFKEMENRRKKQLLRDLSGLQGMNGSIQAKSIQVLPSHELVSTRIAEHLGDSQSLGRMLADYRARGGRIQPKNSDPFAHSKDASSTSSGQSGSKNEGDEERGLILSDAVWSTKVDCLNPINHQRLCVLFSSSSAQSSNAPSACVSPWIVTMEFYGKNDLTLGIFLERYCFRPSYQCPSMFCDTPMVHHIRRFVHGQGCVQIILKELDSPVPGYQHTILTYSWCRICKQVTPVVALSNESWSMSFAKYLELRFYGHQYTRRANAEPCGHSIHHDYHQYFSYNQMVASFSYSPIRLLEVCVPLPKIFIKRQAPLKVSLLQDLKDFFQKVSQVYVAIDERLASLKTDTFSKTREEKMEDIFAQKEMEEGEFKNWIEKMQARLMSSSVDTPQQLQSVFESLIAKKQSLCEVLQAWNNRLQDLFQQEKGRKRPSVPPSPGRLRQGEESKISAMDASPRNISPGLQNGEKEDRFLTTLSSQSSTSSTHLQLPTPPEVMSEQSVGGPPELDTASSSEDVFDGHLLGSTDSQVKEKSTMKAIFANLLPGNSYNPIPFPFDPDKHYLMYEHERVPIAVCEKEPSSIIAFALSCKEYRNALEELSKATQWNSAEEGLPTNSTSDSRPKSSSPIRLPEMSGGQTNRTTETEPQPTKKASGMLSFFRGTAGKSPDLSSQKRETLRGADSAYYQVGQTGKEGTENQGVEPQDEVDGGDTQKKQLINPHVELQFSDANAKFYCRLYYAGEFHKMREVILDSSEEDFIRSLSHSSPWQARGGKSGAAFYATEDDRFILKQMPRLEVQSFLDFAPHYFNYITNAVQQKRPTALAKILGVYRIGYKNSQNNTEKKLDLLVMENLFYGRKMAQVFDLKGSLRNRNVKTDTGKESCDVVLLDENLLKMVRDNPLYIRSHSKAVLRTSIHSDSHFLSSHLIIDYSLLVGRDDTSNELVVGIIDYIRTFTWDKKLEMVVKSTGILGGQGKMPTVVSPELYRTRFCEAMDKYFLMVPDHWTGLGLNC
inactive: [1] -0.039 | [2] -0.06 | [3] -0.002 | [4] -0.058 | [5] -0.013 | [6] 0.01 | [7] -0.014 | [8] 0.029 | [9] -0.053 | [10] 0.066

PPT2 isoform 3 (UniProt Q9UMR5)
inactive: [1] -0.053 | [2] -0.032 | [3] 0.035 | [4] 0.058 | [5] 0.06 | [6] 0.016 | [7] 0.004 | [8] 0 | [9] 0.005 | [10] -0.05

PREP (UniProt P48147)
inactive: [1] -0.024 | [2] -0.013 | [3] -0.016 | [4] 0.009 | [5] 0.043 | [6] -0.042 | [7] -0.012 | [8] -0.001 | [9] -0.004 | [10] -0.01

PRKCA (UniProt P17252)
inactive: [1] -0.041 | [2] -0.021 | [3] -0.019 | [4] 0.054 | [5] -0.057 | [6] -0.207 | [7] 0.021 | [8] -0.023 | [9] -0.069 | [10] -0.079

PIK3CB (UniProt P42338)
active: [2] 0.497 | [5] 0.645
inactive: [1] -0.007 | [3] -0.068 | [4] 0.022 | [6] 0.096 | [7] 0.017 | [8] -0.006 | [9] -0.034 | [10] 0.012

PDCD6IP (UniProt Q8WUM4)
inactive: [1] -0.006 | [2] -0.032 | [3] -0.103 | [4] -0.106 | [5] 0.004 | [6] -0.012 | [7] 0.033 | [8] 0.034 | [9] -0.053 | [10] 0.012

PICALM (UniProt Q13492)
inactive: [1] 0.012 | [2] 0.001 | [3] 0.024 | [4] 0.052 | [5] 0.012 | [6] 0.022 | [7] 0.013 | [8] 0.028 | [9] -0.055 | [10] -0.007

PUS3 (UniProt Q9BZE2)
inactive: [1] 0.008 | [2] -0.085 | [3] 0.013 | [4] 0.148 | [5] -0.03 | [6] -0.234 | [7] 0.019 | [8] -0.087 | [9] -0.005 | [10] -0.185

PFKFB3 isoform 4 (UniProt Q16875)
inactive: [1] -0.228 | [2] -0.057 | [3] -0.021 | [4] 0.004 | [5] -0.009 | [6] -0.006 | [7] -0.003 | [8] 0.007 | [9] -0.03 | [10] 0.007

PMPCA (UniProt Q10713)
inactive: [1] -0.02 | [2] -0.043 | [3] -0.048 | [4] -0.053 | [5] 0.053 | [6] -0.004 | [7] 0.016 | [8] 0.079 | [9] 0.046 | [10] 0.025

PRKCSH (UniProt P14314)
Sequence of UniProt P14314 (P14314 whole entry, looked up): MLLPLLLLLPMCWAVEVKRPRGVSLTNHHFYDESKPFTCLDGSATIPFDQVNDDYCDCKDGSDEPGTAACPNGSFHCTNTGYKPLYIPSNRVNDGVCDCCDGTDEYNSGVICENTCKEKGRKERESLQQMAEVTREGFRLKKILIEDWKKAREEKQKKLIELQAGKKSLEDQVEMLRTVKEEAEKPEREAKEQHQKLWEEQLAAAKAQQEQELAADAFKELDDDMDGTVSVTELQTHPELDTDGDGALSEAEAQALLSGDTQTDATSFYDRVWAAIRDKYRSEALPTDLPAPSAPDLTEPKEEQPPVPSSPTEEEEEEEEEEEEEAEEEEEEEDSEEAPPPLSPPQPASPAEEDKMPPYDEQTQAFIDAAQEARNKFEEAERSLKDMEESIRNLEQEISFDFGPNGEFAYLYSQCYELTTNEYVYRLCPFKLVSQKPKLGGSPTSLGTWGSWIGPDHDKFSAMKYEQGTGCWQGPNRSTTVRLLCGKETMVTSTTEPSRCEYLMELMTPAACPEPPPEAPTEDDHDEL
inactive: [1] -0.004 | [2] -0.004 | [3] 0.062 | [4] 0.046 | [5] 0.022 | [6] -0.023 | [7] 0.02 | [8] -0.042 | [9] 0.05 | [10] -0.088

PDCD4 (UniProt Q53EL6)
inactive: [1] -0.026 | [2] -0.003 | [3] -0.055 | [4] -0.051 | [5] -0.022 | [6] 0.009 | [7] -0.002 | [8] 0.011 | [9] -0.038 | [10] 0.062

PITRM1 isoform 2 (UniProt Q5JRX3)
Sequence of UniProt Q5JRX3 (Q5JRX3 whole entry, looked up): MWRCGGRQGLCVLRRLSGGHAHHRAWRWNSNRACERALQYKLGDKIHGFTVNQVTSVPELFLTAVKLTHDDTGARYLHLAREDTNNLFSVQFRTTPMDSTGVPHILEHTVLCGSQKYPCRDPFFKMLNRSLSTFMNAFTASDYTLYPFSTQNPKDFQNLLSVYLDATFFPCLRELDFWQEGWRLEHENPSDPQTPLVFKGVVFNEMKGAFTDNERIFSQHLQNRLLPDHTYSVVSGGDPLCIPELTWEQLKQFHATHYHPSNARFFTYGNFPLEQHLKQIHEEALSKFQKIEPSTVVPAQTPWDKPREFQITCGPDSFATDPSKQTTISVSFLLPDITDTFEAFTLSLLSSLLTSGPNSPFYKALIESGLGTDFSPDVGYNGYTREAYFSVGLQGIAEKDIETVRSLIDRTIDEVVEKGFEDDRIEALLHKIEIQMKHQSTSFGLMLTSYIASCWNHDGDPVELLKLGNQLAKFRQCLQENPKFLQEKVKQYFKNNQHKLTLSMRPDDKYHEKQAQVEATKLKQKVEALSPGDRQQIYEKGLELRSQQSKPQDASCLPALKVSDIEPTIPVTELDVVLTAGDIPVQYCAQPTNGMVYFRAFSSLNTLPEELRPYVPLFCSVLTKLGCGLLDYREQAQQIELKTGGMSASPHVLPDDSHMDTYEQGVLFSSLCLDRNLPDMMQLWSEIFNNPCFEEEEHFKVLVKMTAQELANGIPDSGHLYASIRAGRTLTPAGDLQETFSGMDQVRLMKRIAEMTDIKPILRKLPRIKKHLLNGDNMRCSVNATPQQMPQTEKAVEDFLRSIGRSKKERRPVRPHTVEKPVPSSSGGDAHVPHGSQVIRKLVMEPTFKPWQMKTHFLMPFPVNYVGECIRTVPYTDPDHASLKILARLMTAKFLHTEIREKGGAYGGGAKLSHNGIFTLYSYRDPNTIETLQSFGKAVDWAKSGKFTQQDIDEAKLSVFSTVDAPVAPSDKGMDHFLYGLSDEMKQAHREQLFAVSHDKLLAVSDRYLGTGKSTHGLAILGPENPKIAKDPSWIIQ
inactive: [1] -0.001 | [2] -0.025 | [3] 0.053 | [4] 0.04 | [5] 0.029 | [6] 0.013 | [7] 0.006 | [8] -0.024 | [9] -0.023 | [10] -0.062

PUS1 (UniProt Q9Y606)
inactive: [1] -0.042 | [2] -0.058 | [3] -0.062 | [4] -0.006 | [5] 0.008 | [6] -0.033 | [7] 0.012 | [8] 0.006 | [9] -0.047 | [10] 0.027

PTS (UniProt Q03393)
Sequence of UniProt Q03393 (Q03393 whole entry, looked up): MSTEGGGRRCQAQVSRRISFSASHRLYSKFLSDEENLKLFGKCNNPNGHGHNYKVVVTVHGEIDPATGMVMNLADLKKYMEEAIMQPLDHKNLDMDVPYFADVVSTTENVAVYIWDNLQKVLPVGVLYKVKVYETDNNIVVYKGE
inactive: [1] -0.018 | [2] 0.008 | [3] 0.051 | [4] -0.024 | [5] 0.051 | [6] -0.039 | [7] 0.031 | [8] -0.069 | [9] 0 | [10] 0.05

PDS5A (UniProt Q29RF7)
inactive: [1] -0.024 | [2] -0.053 | [3] -0.123 | [4] -0.09 | [5] 0.023 | [6] -0.127 | [7] 0.008 | [8] 0.006 | [9] -0.075 | [10] 0.125

PPCDC (UniProt Q96CD2)
active: [4] -0.342
inactive: [1] -0.023 | [2] -0.176 | [3] 0 | [5] 0.062 | [6] 0.152 | [7] 0 | [8] 0.024 | [9] 0.034 | [10] 0.19

PWP2 (UniProt Q15269)
inactive: [1] -0.017 | [2] -0.012 | [3] 0.001 | [4] -0.016 | [5] 0.005 | [6] -0.075 | [7] -0.013 | [8] -0.017 | [9] -0.023 | [10] 0.029

PGRMC1 (UniProt O00264)
Sequence of UniProt O00264 (O00264 whole entry, looked up): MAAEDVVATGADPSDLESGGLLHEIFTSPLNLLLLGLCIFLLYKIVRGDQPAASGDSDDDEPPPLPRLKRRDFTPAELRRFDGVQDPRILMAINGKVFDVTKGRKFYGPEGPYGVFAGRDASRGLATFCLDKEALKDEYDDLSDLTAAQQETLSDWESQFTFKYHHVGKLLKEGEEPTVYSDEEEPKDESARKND
inactive: [1] 0.001 | [2] -0.023 | [3] 0.057 | [4] -0.011 | [5] -0.024 | [6] 0.047 | [7] 0.035 | [8] -0.052 | [9] 0.004 | [10] 0.018

PHKB isoform 3 (UniProt Q93100)
inactive: [1] -0.042 | [2] 0.025 | [3] 0.026 | [4] -0.126 | [5] -0.025 | [6] 0.127 | [7] -0.021 | [8] -0.061 | [9] -0.012 | [10] 0.027

PLEKHA5 isoform 6 (UniProt Q9HAU0)
inactive: [1] 0.003 | [2] -0.054 | [3] 0.006 | [4] -0.033 | [5] -0.032 | [6] 0.093 | [7] 0.002 | [8] -0.028 | [9] -0.061 | [10] 0.002

PCYT1B (UniProt Q9Y5K3)
active: [10] 0.239
inactive: [1] 0.008 | [2] 0.004 | [3] 0.025 | [4] -0.044 | [5] -0.007 | [6] 0.193 | [7] 0.008 | [8] -0.003 | [9] -0.127

PHGDH (UniProt O43175)
inactive: [1] -0.053 | [2] 0.005 | [3] 0 | [4] 0.076 | [5] 0 | [6] -0.071 | [7] 0.019 | [8] -0.039 | [9] 0.032 | [10] -0.055

PRIM1 (UniProt P49642)
inactive: [1] -0.02 | [2] 0.023 | [3] -0.064 | [4] 0.024 | [5] 0.004 | [6] -0.099 | [7] 0.027 | [8] -0.022 | [9] -0.077 | [10] 0.007

PPOX (UniProt P50336)
active: [1] 0.379 | [6] 0.581
inactive: [2] 0.111 | [3] -0.068 | [4] -0.075 | [5] 0.04 | [7] 0.003 | [8] 0.206 | [9] -0.028 | [10] 0.11

PEF1 (UniProt Q9UBV8)
inactive: [1] 0.019 | [2] 0.041 | [3] -0.002 | [4] 0.051 | [5] -0.004 | [6] -0.055 | [7] 0.032 | [8] -0.01 | [9] -0.027 | [10] 0.051
